From PubChem BioAssay AID720712 (NMMLSC, 2013)
Calls of active or inactive are those of the source.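 Rule for the calls: active = EC50 at most 10 µM with response changing by at least 30 points across doses, from an acceptable curve fit; inactive = the rest.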

Biological target: Cell division control protein 42 homolog (Homo sapiens) (UniProt P60953)
Experiment: Cdc42 wildtype GTP-binding inhibitors, late-stage follow-up, mechanism study for Ras-family GTPase inhibitor project, biochemical, compound preincubation comparison, flow cytometry beads, Bodipy-FL-GTP (AID 720712)
Details: GST-Cdc42 beads, EDTA, protocol B; series mostly up to 100 µM

Sequence of Cell division control protein 42 homolog (Homo sapiens) (P60953 whole entry, looked up): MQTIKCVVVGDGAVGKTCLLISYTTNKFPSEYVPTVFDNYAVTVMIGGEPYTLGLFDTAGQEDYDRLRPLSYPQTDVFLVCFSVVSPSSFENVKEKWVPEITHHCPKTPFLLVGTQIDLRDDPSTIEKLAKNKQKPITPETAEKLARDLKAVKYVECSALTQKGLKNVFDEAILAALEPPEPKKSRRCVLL

Row | Compound | outcome
1 | CC1(C)Cc2c(sc(NC(=S)NC(=O)c3ccc(N=[N+]=[N-])cc3)c2C(=O)O)CO1 | inactive
2 | CC1(C)Cc2c(sc(NC(=S)NC(=O)c3cccc(N=[N+]=[N-])c3)c2C(=O)O)CO1 | inactive
